# Bioassay records deposited in PubChem by National Center for Advancing Translational Sciences (NCATS).
# DRD3 agonist = D3 dopamine receptor (human) agonism; max activation, %; P35462; D3R DiscoveRx beta-arrestin cells, luminescence, 90 min; 410,000 compounds, 0.58% hits; in the data active means max activation above about 30%; further: 0% is about no effect
# Target sequence (P35462 whole entry, looked up): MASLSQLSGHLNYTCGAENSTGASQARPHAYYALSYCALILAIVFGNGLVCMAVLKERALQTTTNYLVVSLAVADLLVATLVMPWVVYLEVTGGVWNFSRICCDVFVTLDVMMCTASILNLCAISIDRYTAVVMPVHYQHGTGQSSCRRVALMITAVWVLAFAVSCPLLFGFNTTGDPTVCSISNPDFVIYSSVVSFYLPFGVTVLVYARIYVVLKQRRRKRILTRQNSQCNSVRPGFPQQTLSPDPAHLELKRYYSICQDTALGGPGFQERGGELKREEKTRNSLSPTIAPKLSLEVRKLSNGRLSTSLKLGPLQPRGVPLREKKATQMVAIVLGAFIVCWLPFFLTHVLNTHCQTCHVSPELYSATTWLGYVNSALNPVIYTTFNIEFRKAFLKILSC
#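 Agonist-mode cell screen: cells plated at 1500/well and incubated overnight at 37 °C, then exposed to library compounds for 90 min at 37 °C. Detection reagent was added for 30–60 min at room temperature, and luminescence was read.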
# D1 PAM = enhances dopamine response at the human D1 receptor; potentiation, % at 10 µM; P21728; HEK293 TREx D1 cells, calcium flux, dopamine EC20 potentiation; 360,000 compounds, 0.036% hits; AID 504651; in the data active means potentiation above about 30%; further: 0% is about no effect
# D1 antagonist = antagonists of human D1 dopamine receptor | HEK293 TREx D1 cells, calcium flux, dopamine EC80; stronger effect = lower value | activity change, negative = inhibition, % at 10 µM | 360,000 compounds, 3.2% hits | AID 504652; in the data active means activity change below about -30%; further: on the % scale 0 is the no-effect control and ±100 the full control effect
#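 Allosteric or orthosteric antagonism assessed as attenuation of the calcium response to EC80 dopamine, added 180 s after compound, in induced HEK293 Trex D1 cells loaded with no-wash calcium dye.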
# D3 antag = antagonists of human D3 dopamine receptor | P35462 | D3R cells, DiscoveRx beta-arrestin luminescence, antagonist mode; stronger effect = lower value | max response, negative = inhibition, % | 360,000 compounds, 2.5% hits; in the data active means max response below about -50%; inconclusive means no clear call, values can overlap the other calls; further: on the % scale 0 is the no-effect control and ±100 the full control effect
#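 Cells expressing the human receptor were seeded at 1500 cells/well, incubated overnight at 37 degrees C in 5% CO2, then exposed to library compounds with dopamine controls for 90 minutes at 37 degrees C before luminescent detection.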
# D1 ag = human D1 receptor agonism; AID 504660; 360,000 compounds, 1% hits; HEK293 T-REx D1 cells, calcium flux, agonist mode; activation, % at 2 µM; in the data active means activation above about 30%; further: 0% is about no effect
#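 Inducible HEK293 T-REx D1 cells, force-coupled to calcium signalling, were plated at 4000 cells/well with tetracycline and held overnight at 30 C. After no-wash calcium dye loading, compound-evoked calcium rise over 180 s flagged agonists.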
# Active calls of the source: *; ? = inconclusive; . = not tested or not shown; ! = not confirmed by another sample. Most compounds without a hit are left out; they make up all but 6.1% or so of the library.
SMILES,DRD3 agonist,D1 PAM,D1 antagonist,D3 antag,D1 ag
COc1ccc(S(=O)(=O)N2CCN(CCOc3ccc(Br)cc3)CC2)cc1OC,0,-3,-9,8,4
CC(Oc1ccc(F)cc1)C(=O)Nc1ccc(S(=O)(=O)NC2=NCCCCC2)cc1 (stereo unspecified),-5,0,-6,-29,33*
Cc1ccc(NC(=O)Cn2cnc3cc([N+](=O)[O-])ccc3c2=O)c(Cl)c1,-26,-10,-20,4,38*
Cc1ccc(C)c(NC(=O)Cn2cc(C(=O)c3cccs3)c3ccccc32)c1,-4,-3,6,.,7
O=C(CSc1nnc(-c2cnccn2)n1Cc1ccco1)c1ccc(Cl)cc1,-9,-5,4,-63*,-5
Cc1cccc(OC(C)C(=O)N2CCC(c3nc4ccccc4o3)CC2)c1C (stereo unspecified),7,0,-3,.,1
COCCNc1ccc(N2C(=O)CCCC2=O)cc1[N+](=O)[O-],0,-3,-47*,-3,1
CCn1c(=O)c2ccccc2n(Cc2cccc(C)c2)c1=O,-3,-7,-32*,-14,-1
NC(=O)CC(CC(=O)OCc1ccccc1)c1ccccc1 (stereo unspecified),-5,-8,-24,-2,0
O=C(COC(=O)c1ccccc1O)NNC(=O)c1ccc(Br)cc1,-11,-2,-20,-58*,4
N#CC1=C(SCC(=O)c2ccc(Br)cc2)NC2=C(C(=O)CCC2)C1c1ccco1 (stereo unspecified),1,-3,-3,-59*,4
CC(C)(C)c1ccc(S(=O)(=O)N2CCC(c3ccncc3)CC2)cc1,-8,0,-20,.,8
CCOC(=O)c1ccc(NC(=O)c2cc3ccccc3o2)cc1,9,4,-10,26,4
COc1cccc2c1-c1c(C(=O)O)cccc1C2=O,2,-6,0,7,2
OCC1(Cc2ccccc2)CCN(Cc2ccc(C(F)(F)F)cc2)CC1,-17,4,5,-4,8
O=C1C(c2cccc(Br)c2)N(CCc2ccccc2)C(=O)CN1C1CCCCC1 (stereo unspecified),5,-1,-33*,.,-2
O=C(NCCN1CCN(c2ccccc2)CC1)Nc1cccc(Br)c1,10,-1,-45*!,-75*,50*
COc1ccc(Cl)cc1NC(=O)NCCc1c(C)nn(C)c1C,-3,-1,9,.,0
Cc1ccc(Cl)cc1NC(=O)Cn1nnc2sc3c(c2c1=O)CCC(C(C)(C)C)C3 (stereo unspecified),7,0,-8,.,0
CCOc1ccccc1NC1(c2ccccc2)C(=O)c2ccccc2C1=O,3,-4,-25,.,0
CCOc1ccc(N2CC(C(=O)N3CCCC3)CC2=O)cc1 (stereo unspecified),-3,-4,-83*,0,0
CC(C)N(c1nnc(N)s1)C(C)C,0,-6,-31*,-10,-1
CCOC(=O)C1CCCN(Cc2cccc(Cl)c2)C1 (stereo unspecified),-57,1,3,-61*,1
COc1ccc(S(=O)(=O)N2CCN(c3ccccc3F)CC2)cc1-c1noc(C)n1,3,-3,-34*,.,6
COc1ccc(NC(=S)N(CCCN2CCCCC2)Cc2cccs2)cc1,-32,-6,22,-87*,3
SMILES,DRD3 agonist,D1 PAM,D1 antagonist,D3 antag,D1 ag
Cc1ccc(-c2nc3c(Cl)cc(C(F)(F)F)cn3c2Cc2ccsc2)cc1,-1,.,.,-59*,.
CN(Cc1ccccc1)c1nnc(N)s1,2,1,-1,-17,-2
Cc1cc(C(=O)Nc2ccc3c(c2)OCCO3)ccc1[N+](=O)[O-],-11,-6,-9,-62*,0
CCc1ccc(NC(=O)CC2C(=O)N(c3cccc(OC)c3)C(=O)N2Cc2ccc(F)cc2)cc1 (stereo unspecified),-1,-1,-21,.,2
COc1ccc(C(=O)O)cc1Nc1nc2ccc(C)cc2n2cnnc12,-9,1,-5,.,1
COc1ccc(NC(=S)N(CCCN2CCC(C)CC2)Cc2cccs2)cc1,-7,-7,-1,-58*,15
O=C(Nc1cccc(Cl)c1)c1ccc2c(c1)CCN2S(=O)(=O)c1ccccc1,0,3,-20,.,2
Cc1ccc(C)c(NC(=O)CCCN2C(=O)COc3ccc(C)cc32)c1,-9,3,15,.,1
O=C(NCc1ccc2c(c1)CCN2C(=O)c1ccc(F)cc1)c1ccc(Br)o1,-1,-2,1,.,3
CCOc1cccc2sc(N(CCCN(C)C)C(=O)c3ccc(S(=O)(=O)N(C)Cc4ccccc4)cc3)nc12,-7,4,-48*,-22,42*
CN1CCC(=C2c3ccccc3C=Cc3ccccc32)CC1,.,.,-84*,-115*,.
Cc1cc(C)c(S(=O)(=O)/N=C2\C=C(Nc3ccc(C(=O)O)cc3)C(=O)c3ccccc32)c(C)c1,-34,-5,3,-77*,3
CCC(C)c1ccccc1OCCn1ccnc1 (stereo unspecified),0,-5,-34*,0,7
CCc1ccc(S(=O)(=O)NCCc2csc3nc(-c4ccccc4)nn23)s1,0,-2,.,.,30
Cc1ccc(S(=O)(=O)N2CCC3(CC2)OCCO3)cc1,-1,-3,-32*,-9,20
COc1ccc(CNC(=O)Cn2c(SCC(=O)Nc3ccc(C)c(C)c3)nc3ccccc32)cc1,-28,-1,5,.,23
Fc1cccc(Nc2ncnc3c2cnn3-c2ccccc2)c1,4,-13,-13,0,3
CCOC(=O)c1ccc(NC(=O)Nc2cc(C)on2)cc1,6,-4,-32*,17,27
CC1CCCN(CCCNC(=O)c2ccc3c(c2)N(Cc2cccc(Cl)c2)C(=O)c2ccccc2S3(=O)=O)C1 (stereo unspecified),-25,-4,-1,.,28
CCOc1ccc(-c2cn3c(n2)sc2cc(C(=O)NC(C)C45CC6CC(CC(C6)C4)C5)ccc23)cc1 (stereo unspecified),-8,-6,10,.,-1
CN(C)CCNC(=O)CN1C(=O)COc2ccc(S(=O)(=O)N3CCCC3)cc21,0,1,-6,.,1
O=C(Nc1cccc(-c2nc3ccccc3s2)c1)c1cc(-n2cnnc2)ccc1Cl,1,-5,-6,49,3
CCN(CC)CCOc1ccc(Br)cc1,-31,0,-9,-119*,9
